Source: PubChem BioAssay (NCI)
About 83,000 compounds went through this panel and 20% of them were active in at least one assay; those are over-represented in the sample as a whole.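 The test compound was applied at a single concentration to cells in 96-well plates for 48 hours, and percent growth was recorded.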 Active and inactive are the calls of the source. Rule for the calls: active = growth percent below 10; inactive = the rest.

Columns and labels:
Assay in all cases: NCI-60 one-dose screen, 48 h (100 = growth as untreated, 0 = no growth, -100 = all killed)
K-562 leukemia = conditions: 10 µM unless noted
MALME-3M melanoma = conditions: 10 µM unless noted
MDA-MB-231 breast = conditions: 10 µM unless noted
RXF 393 renal = conditions: 10 µM unless noted
SF-268 CNS = conditions: 10 µM unless noted
SF-295 CNS = conditions: 10 µM unless noted
SF-539 CNS = conditions: 10 µM unless noted
UACC-257 melanoma = conditions: 10 µM unless noted
M14 melanoma = conditions: 10 µM unless noted
HCT-15 colon = conditions: 10 µM unless noted
HT29 colon = conditions: 10 µM unless noted
SNB-75 CNS = conditions: 10 µM unless noted
SNB-19 CNS = conditions: 10 µM unless noted
U251 CNS = conditions: 10 µM unless noted
PC-3 prostate = conditions: 10 µM unless noted
SK-MEL-5 melanoma = conditions: 10 µM unless noted
UACC-62 melanoma = conditions: 10 µM unless noted
LOX IMVI melanoma = conditions: 10 µM unless noted
SK-MEL-28 melanoma = conditions: 10 µM
SK-MEL-2 melanoma = conditions: 10 µM unless noted

Measured: growth

Cc1c(-c2noc(-c3ccc([N+](=O)[O-])cc3)n2)no[n+]1[O-]
inactive: K-562 leukemia 93.7% | MALME-3M melanoma 99.5% | MDA-MB-231 breast 95.4% | RXF 393 renal 102% | SF-268 CNS 92.6% | SF-295 CNS 99.9% | SF-539 CNS 97.4% | UACC-257 melanoma 106% | M14 melanoma 93.8% | HCT-15 colon 93.1% | HT29 colon 105% | SNB-75 CNS 89.8% | SNB-19 CNS 99.8% | U251 CNS 99.8% | PC-3 prostate 92.5% | SK-MEL-5 melanoma 92.1% | UACC-62 melanoma 87.6% | LOX IMVI melanoma 97.7% | SK-MEL-28 melanoma 108% | SK-MEL-2 melanoma 101%

COc1c2ccoc2c(/C=C/C=O)c2oc(-c3ccccc3)cc(=O)c12
inactive: K-562 leukemia 24.1% | MALME-3M melanoma 98% | MDA-MB-231 breast 66.3% | RXF 393 renal 79% | SF-268 CNS 39.8% | SF-295 CNS 51.3% | SF-539 CNS 38.3% | UACC-257 melanoma 108% | M14 melanoma 70.8% | HT29 colon 87.1% | SNB-75 CNS 95.2% | SNB-19 CNS 87.1% | U251 CNS 16.3% | PC-3 prostate 37.9% | SK-MEL-5 melanoma 48.6% | UACC-62 melanoma 83% | SK-MEL-28 melanoma 102% | SK-MEL-2 melanoma 78.2%
active: HCT-15 colon 3.15% | LOX IMVI melanoma -41%

O=c1cc(NC2CCN(CCCc3ccccc3)CC2)c2cc(Cl)ccc2o1
inactive: SF-268 CNS 17.2% | SF-539 CNS 19.4% | HCT-15 colon 14.1% | SNB-19 CNS 25.6%
active: K-562 leukemia 5.97% | MALME-3M melanoma -30.4% | MDA-MB-231 breast -62.2% | RXF 393 renal -25.3% | SF-295 CNS -44.1% | UACC-257 melanoma -31.5% | M14 melanoma 4.04% | HT29 colon -12.9% | SNB-75 CNS -5.24% | U251 CNS -24.7% | PC-3 prostate 0% | SK-MEL-5 melanoma -54.6% | UACC-62 melanoma 9.81% | LOX IMVI melanoma -1.07% | SK-MEL-28 melanoma 8.62% | SK-MEL-2 melanoma -44%

Cc1ccc(CN2CCC(C(=O)Nc3ccc(-c4cc5ccccc5[nH]4)cc3)CC2)o1
active: K-562 leukemia 3.08% | PC-3 prostate 2.12%
inactive: MALME-3M melanoma 77.9% | MDA-MB-231 breast 60.7% | RXF 393 renal 54.6% | SF-268 CNS 66.6% | SF-295 CNS 17.2% | SF-539 CNS 84.3% | UACC-257 melanoma 85.4% | M14 melanoma 41.9% | HCT-15 colon 44.2% | HT29 colon 57.1% | SNB-75 CNS 100% | SNB-19 CNS 80% | U251 CNS 39.8% | SK-MEL-5 melanoma 50.4% | UACC-62 melanoma 72.1% | LOX IMVI melanoma 42.2% | SK-MEL-28 melanoma 85.1% | SK-MEL-2 melanoma 88.4%

FC(F)(F)c1cccc(CNC2CCN(CCc3ccccc3)CC2)c1
inactive: K-562 leukemia 30.1% | MALME-3M melanoma 74.8% | MDA-MB-231 breast 66.5% | RXF 393 renal 84.1% | SF-268 CNS 74.7% | SF-295 CNS 81.7% | SF-539 CNS 93.5% | UACC-257 melanoma 87% | M14 melanoma 49.2% | HCT-15 colon 86.8% | HT29 colon 46.9% | SNB-75 CNS 71.2% | SNB-19 CNS 91.7% | U251 CNS 77.4% | PC-3 prostate 25.2% | SK-MEL-5 melanoma 90% | UACC-62 melanoma 86.4% | LOX IMVI melanoma 56% | SK-MEL-28 melanoma 85.1% | SK-MEL-2 melanoma 91%

CCOC(=O)c1c(C=O)nc2ccccc2c1/C=C/c1ccc(Cl)cc1
inactive: K-562 leukemia 61.7% | MALME-3M melanoma 100% | MDA-MB-231 breast 87.7% | RXF 393 renal 99.5% | SF-268 CNS 91.2% | SF-295 CNS 101% | SF-539 CNS 90.9% | UACC-257 melanoma 105% | M14 melanoma 91.6% | HCT-15 colon 89.6% | HT29 colon 112% | SNB-75 CNS 79.7% | SNB-19 CNS 92.8% | U251 CNS 92.6% | PC-3 prostate 91.4% | SK-MEL-5 melanoma 83.1% | UACC-62 melanoma 102% | LOX IMVI melanoma 96.9% | SK-MEL-28 melanoma 103% | SK-MEL-2 melanoma 105%

Nc1nc(-c2ccccc2Br)nn1-c1nc2ccccc2s1
inactive: K-562 leukemia 94.8% | MALME-3M melanoma 105% | MDA-MB-231 breast 101% | RXF 393 renal 104% | SF-268 CNS 97.4% | SF-295 CNS 102% | SF-539 CNS 99.6% | UACC-257 melanoma 89% | M14 melanoma 98.3% | HCT-15 colon 97.2% | HT29 colon 101% | SNB-75 CNS 96.7% | SNB-19 CNS 97.2% | U251 CNS 107% | PC-3 prostate 103% | SK-MEL-5 melanoma 104% | UACC-62 melanoma 96.6% | LOX IMVI melanoma 106% | SK-MEL-28 melanoma 103% | SK-MEL-2 melanoma 96.7%
